In the library only some 2.3% were active in any assay of this set; here they are far more common.
Nrf2 block – Nrf2 qHTS screen for inhibitors | A549 ARE-Fluc reporter, luciferase luminescence, 18-24 h | Potency, µM (series often up to 46 µM), inactives show top-dose activity change, negative = inhibition, actives largely listed as inhibitors | 360,000 tested, 2.1% active | AID 504444, 2011; note: potency is the fitted concentration of half-maximal effect; % is set by controls: 0 for no effect and ±100 for the full control effect; nearly all actives have a fitted effect of over 60% in size
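Nrf2 activity is the BugLite luminescence, read 15 min after reagent at room temperature, following CellTiter-Fluor cytotoxicity readout (30 min, 37C). Compound titrations were applied for 18-24 h to 5000 A549 ARE_Fluc cells/well in 5% FBS OPTI-MEM.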
A549 tox-1 – Nrf2 qHTS screen for inhibitors: counterscreen for cytotoxicity | Potency, µM (highest dose often 46 µM), for the others: top-dose activity change, negative = cytotoxicity, usual class: inhibitors | A549 ARE-Fluc cells, CellTiter-Fluor viability, 18-24 h | 390,000 tested, 0.16% active; note: potency is the fitted concentration of half-maximal effect; % is set by controls: 0 for no effect and ±100 for the full control effect
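A549 ARE-Fluc cells in 5% FBS OPTI-MEM, 5000 cells/well, rested 2 h then exposed to compounds in concentration-response for 18-24 h at 37 °C. Viability by CellTiter-Fluor fluorescence (Ex 405/Em 525) after 30 min; luciferase luminescence (BugLite, 15 min, RT) read afterwards.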
Nrf2 ARE act – qHTS of Nrf2 Activators. AID 624171, 2012. 410,000 tested, 0.31% active. Potency, µM (titrated, usually from 46.1 µM), without a hit: at the highest dose activation, actives largely listed as activators. AREc32 ARE-luciferase reporter (MCF7-derived line), luminescence, 24 h; note: potency is the fitted concentration of half-maximal effect; % of control where 0% means no effect; nearly all actives have a fitted effect of over 65% in size
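Nrf2 activation is followed as ARE-luciferase induction in the AREc32 line after one day of compound treatment; luminescence is read with Steady-Glo.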
GRP78 ERSR act – qHTS for Inducers of the Endoplasmic Reticulum Stress Response (ERSR) in Human Glioma: qHTS; U87-MG GRP78 promoter luciferase reporter, 16 h; Potency, µM, for inactives: at the highest dose activation, actives largely listed as activators; 420,000 tested, 0.02% active; note: potency is the fitted concentration of half-maximal effect; series mostly up to about 76 µM; % of control where 0% means no effect; nearly all actives have a fitted effect of over 35% in size
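ERSR induction read as luciferase luminescence (Bright-Glo, 10 min at room temperature) in stably transfected human U87-MG glioma cells exposed to compounds for 16 h, using GRP78 as sensor.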
Mito fusion act – qHTS Assay for Small Molecule Inhibitors of Mitochondrial Division or Activators of Mitochondrial Fusion; Potency, µM (top dose mostly 46.1 µM), inactives show at the highest dose growth rescue (activation), actives largely listed as activators; S. cerevisiae fusion-defective mutant growth rescue, CellTiterGlo 48 h; 320,000 tested, 0.23% active; note: potency is the fitted concentration of half-maximal effect; % of control where 0% means no effect; nearly all actives have a fitted effect of over 45% in size
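Compounds are tested for their ability to restore growth of mitochondrial fusion-defective yeast strains at non-permissive 37C in YPEG medium over 48 hours. Viability is quantified by luciferase luminescence.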
miR-21 act – qHTS Assay for Modulators of miRNAs and/orActivators of miR-21; Potency, µM (titrated, usually from 38.3 µM), for the others: at the top dose activity change, positive = activation, most hits filed as activators; HeLa miR-21 FLuc reporter, luciferase, 48 h; 340,000 tested, under 10 active;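 note: % of control where 0% means no effect; miR-21 action dims this reporter so a rising signal means less miR-21 action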
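HeLa cells stably expressing CMV-driven firefly luciferase with a downstream miR-21 binding sequence, endogenously expressing miR-21, were treated with titrations (up to about 40uM final) for 48 hours at 37 degree Celsius. Luciferase luminescence was read after lysis.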
FLuc counter 3 – Nrf2 qHTS screen for inhibitors: Purified Fluc Biochemical Counterscreen for Hit Validation | shares compounds with Nrf2 block | purified firefly luciferase, luminescence inhibition | Potency, µM (series often up to 57.5 µM), for inactives: top-dose activity change, negative = inhibition, usual class: inhibitors | 1,400 tested, 4% active | AID 720522, 2013; note: potency is the fitted concentration of half-maximal effect; % is set by controls: 0 for no effect and ±100 for the full control effect; nearly all actives have a fitted effect of over 65% in size
Target sequence (P08659 whole entry, looked up): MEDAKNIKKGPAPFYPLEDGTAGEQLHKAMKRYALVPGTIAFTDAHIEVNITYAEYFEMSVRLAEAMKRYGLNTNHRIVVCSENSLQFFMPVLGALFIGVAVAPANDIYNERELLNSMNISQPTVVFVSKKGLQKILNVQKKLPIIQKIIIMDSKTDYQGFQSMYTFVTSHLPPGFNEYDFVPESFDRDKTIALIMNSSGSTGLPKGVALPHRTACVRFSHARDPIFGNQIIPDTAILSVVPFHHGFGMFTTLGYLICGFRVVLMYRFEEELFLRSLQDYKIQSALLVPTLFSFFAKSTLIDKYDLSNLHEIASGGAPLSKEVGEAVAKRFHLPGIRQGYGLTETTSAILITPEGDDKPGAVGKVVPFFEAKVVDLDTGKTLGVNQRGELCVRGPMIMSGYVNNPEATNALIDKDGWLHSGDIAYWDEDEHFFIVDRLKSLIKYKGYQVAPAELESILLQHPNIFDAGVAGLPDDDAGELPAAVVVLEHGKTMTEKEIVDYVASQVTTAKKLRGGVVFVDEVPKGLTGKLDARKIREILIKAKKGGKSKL
A549 tox-2 – Nrf2 qHTS screen for inhibitors: A549 ARE-Fluc Cytotoxicity Counterscreen for Hit Validation | shares compounds with Nrf2 block | A549 ARE-Fluc cells, cytotoxicity counterscreen | Potency, µM (series often up to 46.1 µM), for the others: top-dose activity change, negative = cytotoxicity, hits mostly inhibitors | 1,400 tested, 2% active | AID 720523, 2013;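 note: potency is the fitted concentration of half-maximal effect; cells exposed to compounds for 18 to 24 hours; % is set by controls: 0 for no effect and ±100 for the full control effect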
ARE-Fluc inh – Nrf2 qHTS screen for inhibitors: Nrf2 A549 ARE-Fluc Confirmation Assay for Hit Validation; shares compounds with Nrf2 block; A549 ARE-firefly luciferase reporter, luminescence; Potency, µM (titrated, usually from 46.1 µM), without a hit: at the highest dose activity change, negative = inhibition, actives largely listed as inhibitors; 1,400 tested, 74% active; AID 720524, 2013; note: potency is the fitted concentration of half-maximal effect; % is set by controls: 0 for no effect and ±100 for the full control effect; nearly all actives have a fitted effect of over 65% in size
Numbers without * were called inactive; ? = inconclusive; · = no result shown. Calls come from the whole dose curve; as a rule, active = well fitted curve in the direction sought with a large enough effect; inconclusive = small, poorly fitted or top-dose-only effect, or another doubt; inactive = no such curve, though single readings can be large; an effect the other way counts as inactive or inconclusive.

SMILES | Nrf2 block | A549 tox-1 | Nrf2 ARE act | GRP78 ERSR act | Mito fusion act | miR-21 act | FLuc counter 3 | A549 tox-2 | ARE-Fluc inh
COc1ccc(CNc2nc3c(c(=O)n(Cc4ccc(Cl)cc4)c(=O)n3C)n2C)cc1 | 9.2µM* | ? | 0% | 2% | 9% | ? | 0% | -19% | 13µM*
Cn1c(=O)cc(SCC(=O)Nc2cccnc2)c2ccccc21 | ? | -3% | 0% | 0% | 1% | 0% | · | · | ·
C=CCn1c(O)c(N=NC(=S)Nc2ccccc2F)c2cc(S(=O)(=O)N3CCOCC3)ccc21 | 5.8µM* | ? | 5% | -1% | -7% | 27% | 1% | -28% | ·
CN1C(=O)/C(=C\c2ccccc2)Sc2ccc(C(=O)N3CCN(c4ccccn4)CC3)cc21 | · | · | · | · | 1% | -2% | · | · | ·
CN(c1ccc(C(=O)N2CCN(Cc3ccc4c(c3)OCO4)CC2)cc1)S(=O)(=O)c1ccccc1 | 6.5µM* | 3% | 1% | 0% | 7% | 24% | 2% | 1% | 9.2µM*
COc1ccccc1NS(=O)(=O)c1cc(NC(=O)CCC(=O)c2cccs2)ccc1Cl | 8.2µM* | -17% | 0% | 2% | 7% | 10% | -5% | -1% | ?
CCN1/C(=C/c2cc[n+](C)cc2)C=Cc2cc(C)ccc21 | 3.7µM* | ? | 0% | -4% | 3% | 1% | -18% | 10µM* | 1.3µM*
COC(=O)c1ccc2c(c1O)C(=O)c1ccccc1C2=O | 3.3µM* | ? | 2% | -3% | -10% | -25% | 11µM* | 3.7µM* | 3.7µM*
CN(C)S(=O)(=O)c1cccc(NC(=O)c2cccc(S(=O)(=O)N3CCc4ccccc43)c2)c1 | 4.6µM* | -12% | 3% | -2% | -8% | · | 0% | -10% | 16µM*
Nc1nc(Cl)cc(N2CCC(c3cc(-c4ccc(Cl)cc4)n[nH]3)CC2)n1 | 8.2µM* | ? | 6% | -5% | -20% | 24% | -19% | -21% | 18µM*
CC(CCc1ccccc1)NC(=O)Cn1ncc2c3ccccc3n(Cc3ccc(F)cc3)c2c1=O (configuration not stated) | 27% | -6% | 0% | -3% | · | 0% | · | · | ·
O=C(CSc1ncnc2ccccc12)c1cccs1 | ? | 0% | ? | -4% | 5% | -46% | · | · | ·
CC(=O)OCC(=O)[C@@]1(O)CC[C@H]2[C@@H]3CCC4=CC(=O)C=C[C@]4(C)[C@@]3(Cl)[C@@H](Cl)C[C@@]21C | 8.2µM* | ? | -1% | -2% | -9% | -24% | 2% | -6% | 1.3µM*
CCCc1sc(N/N=C/c2ccccn2)nc1-c1ccc(Br)cc1 | 2.9µM* | ? | 0% | -3% | -8% | -4% | -29% | -29% | 5.8µM*
COc1ccc(C(O)c2ncc(-c3ccccc3F)[nH]2)cc1 (configuration not stated) | · | · | 4% | 0% | · | · | · | · | ·
Cc1cc(OCC(=O)N2CCC(O)(c3ccc(Cl)cc3)CC2)c2c(C)cc(=O)oc2c1 | ? | 3% | 0% | -4% | 2% | -3% | · | · | ·
Cc1ccc2c(Cl)c(C(=O)NCC(c3ccco3)N3CCCC3)sc2c1 (configuration not stated) | -6% | -2% | -1% | -2% | -5% | -4% | · | · | ·
O=C(c1cccc(S(=O)(=O)N2CCN(c3ccc(F)cc3)CC2)c1)N1CCCC(C(F)(F)F)C1 (configuration not stated) | 4.6µM* | -19% | 3% | -5% | 24% | · | 1% | -8% | 5.2µM*
CCc1c(C)nc2nncn2c1NCc1ccc(OC)cc1 | ? | -3% | 1% | · | · | 12% | · | · | ·
Cc1ccc(NC(=O)CSc2ccccc2)cc1S(=O)(=O)N1CCOCC1 | -6% | 0% | -1% | 0% | 7% | · | · | · | ·
O=C(COC(=O)CCC(=O)c1ccc(F)cc1)Nc1cccc(S(=O)(=O)N2CCOCC2)c1 | 1% | -2% | 0% | -2% | -8% | 0% | · | · | ·
O=C(Cn1nc(Cc2cccnc2)c2ccccc2c1=O)N1CCN(c2ccccn2)CC1 | -12% | -4% | 0% | -3% | -2% | -8% | · | · | ·
CC(=NNC(=O)c1ccncc1)c1ccc2ccccc2c1O | 2.6µM* | ? | -1% | -5% | · | · | -17% | -17% | 4.1µM*
CCCN1CCN(c2cc3c(cc2F)c(=O)c(S(=O)(=O)c2ccc(Cl)cc2)cn3C)CC1 | 19% | -15% | -1% | -4% | · | -6% | · | · | ·
O=C(NNC(=O)c1cccc(S(=O)(=O)N2CCc3ccccc32)c1)c1ccccc1 | 8.2µM* | -28% | 5% | 2% | 1% | 14% | -19% | -2% | 5.2µM*
CC(=O)Nc1ccc(C(=O)Nc2ccc(S(=O)(=O)NCC3CCCO3)cc2)cc1 (configuration not stated) | 1% | 3% | 0% | -2% | -3% | -5% | · | · | ·
CCCc1c(C(=O)N/N=C(\C)c2ccccc2O)nnn1-c1nonc1N | · | · | -1% | -4% | · | · | · | · | ·
O=C(OCCOc1ccc(Cl)cc1)c1cc(S(=O)(=O)N2CCCCC2)ccc1N1CCOCC1 | 8.2µM* | -14% | 4% | 1% | · | · | 4% | -10% | 8.2µM*
Cc1cccc[n+]1CC(=O)/C=C1\N(C)c2ccccc2C1(C)C | 5.2µM* | ? | 0% | -2% | 0% | 26% | 3% | -27% | 7.3µM*

Source: PubChem BioAssay (National Center for Advancing Translational Sciences (NCATS))
